# PubChem BioAssay (NCI)
# Compounds without any hit were thinned out: in the full panel of roughly 83,000, 20% have a hit.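 Values shown are percent growth following 48 h exposure of cells in 96-well plates to a single concentration of compound; below 10 was considered active.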 Values without a mark were called inactive. The source made the active and inactive calls.
# Key:
# Experiment in all cases: NCI-60 one-dose screen, 48 h (100 = growth as untreated, 0 = no growth, -100 = all killed)
# Conditions in all cases: 10 µM unless noted
# SK-MEL-2 melanoma = system: SK-MEL-2 melanoma
# SN12C renal = system: SN12C renal
# UO-31 renal = system: UO-31 renal
# TK-10 renal = system: TK-10 renal
# ACHN renal = system: ACHN renal
# CAKI-1 renal = system: CAKI-1 renal
# A498 renal = system: A498 renal
# MOLT-4 leukemia = system: MOLT-4 leukemia
# SR leukemia = system: SR leukemia
# RPMI-8226 leukemia = system: RPMI-8226 leukemia
# OVCAR-8 ovarian = system: OVCAR-8 ovarian
# OVCAR-5 ovarian = system: OVCAR-5 ovarian
# OVCAR-4 ovarian = system: OVCAR-4 ovarian
# SK-OV-3 ovarian = system: SK-OV-3 ovarian
# IGROV1 ovarian = system: IGROV1 ovarian
# OVCAR-3 ovarian = system: OVCAR-3 ovarian
# HS 578T breast = system: HS 578T breast
# NCI/ADR-RES ovarian = system: NCI/ADR-RES ovarian
Structure (SMILES),growth (SK-MEL-2 melanoma),growth (SN12C renal),growth (UO-31 renal),growth (TK-10 renal),growth (ACHN renal),growth (CAKI-1 renal),growth (A498 renal),growth (MOLT-4 leukemia),growth (SR leukemia),growth (RPMI-8226 leukemia),growth (OVCAR-8 ovarian),growth (OVCAR-5 ovarian),growth (OVCAR-4 ovarian),growth (SK-OV-3 ovarian),growth (IGROV1 ovarian),growth (OVCAR-3 ovarian),growth (HS 578T breast),growth (NCI/ADR-RES ovarian)
CC(C)OP(=O)(OC(C)C)c1ncc(-c2ccc(C(F)(F)F)cc2)c(NC2CCCCCC2)n1,-85.1% [33.3 µM] (active),-72.9% [33.3 µM] (active),-91.5% [33.3 µM] (active),1.08% [33.3 µM] (active),-1.03% [33.3 µM] (active),-29.4% [33.3 µM] (active),-94% [33.3 µM] (active),-46.2% [33.3 µM] (active),-30.3% [33.3 µM] (active),-40.7% [33.3 µM] (active),0.0612% [33.3 µM] (active),-89.1% [33.3 µM] (active),2.6% [33.3 µM] (active),8.69% [33.3 µM] (active),-11.2% [33.3 µM] (active),-96.8% [33.3 µM] (active),-30.1% [33.3 µM] (active),3.22% [33.3 µM] (active)
CC[N+](CCCCCCCCCC[N+](CC)(c1ccccn1)c1ccccn1)(c1ccccn1)c1ccccn1,-58.6% (active),5.03% (active),26.4%,-3% (active),20.9%,24.2%,-2.28% (active),-8.33% (active),-19.8% (active),1.5% (active),7.02% (active),24.1%,20.5%,8.24% (active),-35.2% (active),3.49% (active),28.5%,63.6%
COc1ccc(-c2c3c(N)nc(-c4ccncc4)nc3nc3c2c(C)nn3-c2ccccc2)cc1,48.1%,83.7%,85.4%,47%,3.79% (active),36%,73.2%,,17.1%,84.3%,63.2%,64.7%,11.4%,53.4%,77%,22.4%,71.2%,74.5%
COC(=O)[C@H](Cc1cnc[nH]1)NC(=O)[C@@H](NC(=O)Nc1cc(C(F)(F)F)cc(C(F)(F)F)c1)C(C)C,-93% [100 µM] (active),-96.3% [100 µM] (active),-21.7% [100 µM] (active),-95% [100 µM] (active),-58.3% [100 µM] (active),40.9% [100 µM],-87.8% [100 µM] (active),-45.5% [100 µM] (active),-37% [100 µM] (active),-53% [100 µM] (active),-83.6% [100 µM] (active),-82.7% [100 µM] (active),-85.1% [100 µM] (active),-100% [100 µM] (active),-80.5% [100 µM] (active),-100% [100 µM] (active),,73.9% [100 µM]
Oc1c(N=Nc2nn[nH]n2)ccc2ccccc12,107%,84.3%,59.1%,132%,86.8%,98.2%,102%,99.2%,106%,89.3%,,97.3%,,97.7%,78.5%,71.6%,91%,96.2%
CCOc1cc(CCNS(=O)(=O)c2ccc(C)cc2)c(C(C)=O)cc1OCC,86.1% [100 µM],80.5% [100 µM],-69.9% [100 µM] (active),84.6% [100 µM],75.5% [100 µM],36% [100 µM],62.1% [100 µM],9.64% [100 µM] (active),42.6% [100 µM],40% [100 µM],76% [100 µM],101% [100 µM],84.6% [100 µM],96.7% [100 µM],93.9% [100 µM],71.8% [100 µM],,66.3% [100 µM]
CC(=O)c1nn(-c2ccccc2)c(=Nc2ccccc2)cc1C,114%,97.7%,86.2%,104%,86.7%,99.1%,103%,94.3%,99.3%,100%,96.7%,90.5%,96.9%,108%,106%,113%,114%,100%
